Structures are written as SMILES. Results filed as inconclusive are left out. Unmarked numbers belong to inactive results. Calls come from the whole dose curve; as a rule, active = well fitted inhibition curve with a large enough effect; inconclusive = small, poorly fitted or top-dose-only effect, or effect the other way; inactive = flat fitted curve, though single readings scatter.
% is set by controls: 0 for no effect and ±100 for the full control effect.

In the experiment the target is ATP-dependent 6-phosphofructokinase (Trypanosoma brucei brucei) (UniProt O15648). Put plainly: qHTS Assay to Find Inhibitors of T. brucei phosphofructokinase: hit validation (AID 492961).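 Note: luminescence reports ADP formed as PFK phosphorylates fructose-6-phosphate with ATP.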 The following applies: T. brucei PFK, ADP-Glo luminescence; series mostly up to 51.4 µM; activity change, negative = inhibition: at the top concentration. The method, boiled down: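 Percent activity derived from corrected luminescence, normalized between 0x and 1x enzyme controls, then fitted to concentration-response curves. Conditions: 1.25 nM PFK, 0.1 mM ATP, 0.5 mM F6P, 45 min RT.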
Sequence of ATP-dependent 6-phosphofructokinase (Trypanosoma brucei brucei) (O15648 whole entry, looked up): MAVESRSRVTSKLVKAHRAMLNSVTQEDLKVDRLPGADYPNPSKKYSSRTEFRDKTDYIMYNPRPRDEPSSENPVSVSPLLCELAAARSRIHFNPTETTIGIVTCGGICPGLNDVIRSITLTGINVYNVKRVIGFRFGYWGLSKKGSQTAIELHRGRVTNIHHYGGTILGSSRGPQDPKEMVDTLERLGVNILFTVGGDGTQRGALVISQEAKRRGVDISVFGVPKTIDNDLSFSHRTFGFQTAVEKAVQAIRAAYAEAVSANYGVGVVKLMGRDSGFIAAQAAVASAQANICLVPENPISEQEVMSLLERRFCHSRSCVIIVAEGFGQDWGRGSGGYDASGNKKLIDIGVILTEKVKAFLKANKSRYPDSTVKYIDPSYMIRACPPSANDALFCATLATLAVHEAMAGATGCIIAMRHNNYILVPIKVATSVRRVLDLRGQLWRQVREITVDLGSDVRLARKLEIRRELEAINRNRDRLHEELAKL
As to `CC(CCc1ccc(O)cc1)NCC(O)c1ccc(O)cc1` (stereo not given), the “activity change, negative = inhibition” value is -5.11%.
As for `CC(C)CCC[C@@H](C)[C@H]1CC[C@H]2[C@@H]3CC=C4C[C@@H](O)CC[C@]4(C)[C@H]3CC[C@]12C`, the figure is -5.49%; as for `CCC(=O)c1ccc2c(c1)N(CCCN1CCN(CCO)CC1)c1ccccc1S2`, 4.64%; as for `O=C(O)/C=C/C(=O)Nc1ccc(S(=O)(=O)Nc2nccs2)cc1`, -2.56%.
As for `NC(=O)C1c2ccccc2CCc2ccccc21`, the figure is 6.08%; as for `O=C(O)CCCC/C=C(\c1ccccc1)c1cccnc1`, 11.3%.
As for `CC[C@H]1OC(=O)[C@H](C)[C@@H](O[C@H]2C[C@@](C)(OC)[C@@H](O)[C@H](C)O2)C(C)[C@@H](O[C@@H]2O[C@H](C)C[C@H](N(C)C)[C@@H]2O)[C@](C)(OC)C[C@@H](C)C(=O)[C@H](C)[C@@H](O)[C@]1(C)O` (stereo not given in full), the figure is 2.21%; as for `[O]=[Bi][O]C(=O)[O][Bi]=[O]`, 3.68%.
Regarding `CO/N=C(\C(=O)N[C@@H]1C(=O)N2C(C(=O)[O-])=C(C[n+]3cccc4c3CCC4)CS[C@H]12)c1csc(N)n1`, the “activity change, negative = inhibition” value is -13.2%.
As for `CCCCCCCCCC(=O)NO`, the figure is 3.22%.
For `C=C(C)C1CC=C(C)CC1` (stereo not given) the value was 1.64%; for `CC(=O)c1ccc2c(c1)N(CCCN1CCN(CCO)CC1)c1ccccc1S2`, -6.7%; for `O=C(O)/C=C/c1ccccc1`, -3.79%.
Turning to `N[C@H](CC(=O)O)C(=O)O`, the “activity change, negative = inhibition” value was -4.3%.
For `NC(N)=O` the value was 0.386%; for `OCCOCCOCCO`, -4.82%.
For `O=C1c2ccccc2CN2C(=O)c3ccccc3CN12` the value was -4.8%; for `CCCOc1cc(N)ccc1C(=O)OCCN(CC)CC`, 2.39% [at 24.3 µM].
As for `CCCCC`, the figure is 9.73%.
Take `O=C1c2ccccc2C(=O)C1c1ccc(Cl)cc1`: the “activity change, negative = inhibition” value was 17%.

These data come from PubChem BioAssay (NCATS).
